PMC5540273 (PLoS ONE, 2017)

Tests used:
Conditions in all cases: concentration: 1 μM, replicates: in singlicate; n = 1
SRPK1 = system: SRPK1
SRPK2 = system: SRPK2
SRPK3 = system: SRPK3
STK16 = system: STK16
STK33 = system: STK33
STK35 = system: STK35
STK36 = system: STK36
STK39 = system: STK39
SYK = system: SYK
SgK110 = system: SgK110
TAK1 = system: T1, TAK1
T1 construct: gene MAP3K7

TAOK1 = system: TAOK1
TAOK2 = system: TAOK2
TAOK3 = system: TAOK3
TBK1 = system: TBK1
TEC = system: TEC
TESK1 = system: TESK1
TGFBR1 = system: TGFBR1
TGFBR2 = system: TGFBR2
TIE1 = system: TIE1
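Further: KINOMEscan kinase panel screen.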

| SMILES | %Inh (SRPK1) [%] | %Inh (SRPK2) [%] | %Inh (SRPK3) [%] | %Inh (STK16) [%] | %Inh (STK33) [%] | %Inh (STK35) [%] | %Inh (STK36) [%] | %Inh (STK39) [%] | %Inh (SYK) [%] | %Inh (SgK110) [%] | %Inh (TAK1) [%] | %Inh (TAOK1) [%] | %Inh (TAOK2) [%] | %Inh (TAOK3) [%] | %Inh (TBK1) [%] | %Inh (TEC) [%] | %Inh (TESK1) [%] | %Inh (TGFBR1) [%] | %Inh (TGFBR2) [%] | %Inh (TIE1) [%] |
| --- | --- | --- | --- | --- | --- | --- | --- | --- | --- | --- | --- | --- | --- | --- | --- | --- | --- | --- | --- | --- |
| Cc1c(Cn2c(C)nn3c(=O)cc(N4CCO[C@H](C)C4)nc23)cccc1C(F)(F)F [GSK2373690] | 0 | 0 | 0 | 6 | 0 | 2 | 0 | 32 | 25 | 2 | 0 | 0 | 9 | 0 | 1 | 0 | 34 | 0 | 4 | 10 |
| O=C(Nc1n[nH]c2cc(-c3ccccc3F)ccc12)C1CC1 [SB-733371] | 10 | 0 | 38 | 0 | 0 | 11 | 0 | 2 | 17 | 0 | 0 | 52 | 19 | 24 | 0 | 0 | 1 | 0 | 0 | 0 |
| COc1cccc(C2=C(Nc3cccc(C(=O)O)c3)C(=O)NC2=O)c1 [SB-390770] | 8 | 24 | 11 | 8 | 2 | 12 | 4 | 0 | 30 | 3 | 0 | 0 | 0 | 0 | 12 | 0 | 28 | 1 | 0 | 27 |
| CCC(=O)c1c(-c2ccccc2)c2cc(Cl)ccc2c(=O)n1Cc1cc(C(=O)NC2CC2)n(C)n1 | 0 | 19 | 0 | 6 | 0 | 51 | 0 | 13 | 0 | 11 | 3 | 0 | 0 | 0 | 0 | 2 | 23 | 8 | 0 | 6 |
| O=C(NCCNc1ccnc(Nc2ccc(F)cc2)n1)Nc1ccc2c(c1)OCO2 [GSK1379882] | 17 | 24 | 0 | 23 | 0 | 0 | 0 | 12 | 0 | 0 | 0 | 0 | 0 | 0 | 30 | 4 | 96.3 | 0 | 0 | 0 |
| CCCNC(=O)Nc1ccc(Oc2ncnc3ccn(C)c23)cc1 | 25 | 0 | 10 | 11 | 0 | 0 | 32 | 0 | 0 | 41 | 22 | 0 | 0 | 0 | 13 | 1 | 0 | 8 | 0 | 0 |
| COc1cc2ncn(-c3cc(OCc4ccncc4Br)c(C(N)=O)s3)c2cc1OC [GW854278] | 44 | 0 | 28 | 14 | 6 | 0 | 1 | 0 | 20 | 0 | 0 | 4 | 0 | 0 | 24 | 2 | 26 | 17 | 0 | 31 |
| COc1cc(Nc2nccc(N3CCC(NC(=O)C4COc5ccccc5O4)C3)n2)cc(OC)c1OC (stereo not drawn) [GSK1379761] | 65 | 70 | 0 | 70 | 4 | 13 | 40 | 0 | 44 | 0 | 7 | 11 | 0 | 5 | 0 | 0 | 33 | 12 | 0 | 17 |
| CCc1ccc(-c2ccc3c(c2)-c2nn(C)cc2S(=O)(=O)N3C)cc1 | 0 | 0 | 0 | 0 | 2 | 0 | 0 | 0 | 27 | 12 | 0 | 0 | 37 | 0 | 0 | 0 | 2 | 1 | 0 | 0 |
| CCC(=O)c1c(-c2ccccc2)c2cc(Cl)ccc2c(=O)n1Cc1ccc(C(=O)O)cc1 | 0 | 10 | 0 | 0 | 0 | 0 | 0 | 23 | 0 | 49 | 0 | 0 | 0 | 0 | 0 | 10 | 6 | 11 | 0 | 0 |
| COc1cc2ncn(-c3cc(OCCCc4ccccc4)c(C(N)=O)s3)c2cc1OC [GSK205189] | 27 | 0 | 7 | 13 | 0 | 15 | 0 | 0 | 21 | 0 | 0 | 0 | 0 | 0 | 15 | 0 | 4 | 0 | 0 | 22 |
| CCC(=O)c1c(-c2ccccc2)c2cc(Cl)ccc2c(=O)n1Cc1cc(S(C)(=O)=O)n(CC(N)=O)n1 | 0 | 0 | 0 | 16 | 17 | 0 | 0 | 0 | 9 | 0 | 0 | 0 | 15 | 0 | 12 | 0 | 0 | 0 | 0 | 0 |
| COc1cc2nccc(Nc3cccc(Oc4ccccc4)c3)c2cc1OC.Cl [GW284543] | 65 | 0 | 0 | 0 | 0 | 0 | 0 | 1 | 37 | 0 | 0 | 0 | 0 | 0 | 0 | 45 | 3 | 41 | 0 | 9 |
| Cc1ccc(-c2ccc3c(ccc4sc5c(c43)NC[C@@H](C)N=C5N(C)C)n2)cn1 | 0 | 6 | 25 | 0 | 0 | 0 | 0 | 0 | 0 | 14 | 7 | 0 | 0 | 0 | 0 | 9 | 0 | 0 | 13 | 0 |
| CCc1nc(-c2cccc(C)c2)c(-c2ccncc2)s1 | 0 | 0 | 15 | 23 | 0 | 0 | 15 | 0 | 23 | 0 | 0 | 0 | 14 | 0 | 35 | 0 | 0 | 0 | 13 | 0 |
